In all, about 96,000 compounds went through this assay and about 20,000 (21%) were called active.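 The calls were made as follows: active = CYP2C19 inhibition above a set limit at 5 µM in the primary screen (cut at about 50% in these data); inactive = the rest.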 These entries were drawn from the full list.

Chain of Cytochrome P450 2C19 (Homo sapiens) (P33261 whole entry, looked up): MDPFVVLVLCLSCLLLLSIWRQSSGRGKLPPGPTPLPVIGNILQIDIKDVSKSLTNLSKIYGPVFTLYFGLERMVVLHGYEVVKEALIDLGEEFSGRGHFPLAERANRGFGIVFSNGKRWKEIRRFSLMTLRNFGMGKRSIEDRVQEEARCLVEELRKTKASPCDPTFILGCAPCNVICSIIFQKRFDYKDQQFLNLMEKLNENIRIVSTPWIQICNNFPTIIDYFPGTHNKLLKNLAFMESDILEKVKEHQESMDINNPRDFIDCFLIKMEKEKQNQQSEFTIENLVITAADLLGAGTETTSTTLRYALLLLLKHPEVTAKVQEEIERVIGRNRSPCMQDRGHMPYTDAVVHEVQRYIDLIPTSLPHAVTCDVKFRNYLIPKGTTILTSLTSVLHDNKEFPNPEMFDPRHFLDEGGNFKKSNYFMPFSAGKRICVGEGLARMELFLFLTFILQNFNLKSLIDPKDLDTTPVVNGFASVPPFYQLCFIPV

This assay has as its target Cytochrome P450 2C19 (Homo sapiens) (UniProt P33261). Nature of the assay: blockers of cytochrome P450 2C19 activity – biochemical, luminescence, ADME assay, primary screen (AID 778).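 Also: plate controls were negative control wells for no effect and 2.5 mM tranylcypromine positive control for full effect.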 The following applies: CYP2C19 Supersomes, luciferin-H EGE luminescence, 30 min; at 5 µM; hits give high values.
As usually defined, the inhibition is the relative decrease from the control value, in per cent. With `COc1ccc(C(=O)CSc2nccc(=O)[nH]2)cc1`, the inhibition is -4% (inactive).
For `CCC1=[N+]([O-])C(C)(/C(C)=N\O)N(O)C1(C)C` (stereo unspecified) the value was 23.5% (inactive).
For `CC(=O)Nc1ccc(S(=O)(=O)N2CCCC2C(=O)O)cc1` (stereo unspecified) the value was -6.9% (inactive).
For `CCOc1cccc(-c2nn3c(-c4ccccn4)nnc3s2)c1` the value was -1.6% (inactive); for `COc1ccc(NC(=O)CC2COc3ccccc3O2)c(OC)c1` (stereo unspecified), 85.5% (active); for `O=C(Cc1cccs1)N1CCCC(c2nc(-c3ccc(S(=O)(=O)N4CCCC4)cc3)no2)C1` (stereo unspecified), 7.4% (inactive).
With `O=C(CCOc1ccccc1)NCc1ccccc1`, the inhibition is 57.6% (active).
For `COc1ccc(C(=O)Nc2ccccc2C(=O)N/N=C/c2ccc(O)c(OC)c2)cc1` the value was 87.2% (active).
To `COc1ccc(OCCCC(=O)Oc2ccc(OC)cc2)cc1` belongs 6.3% (inactive).
To `Oc1c(C=Nc2cccc3nsnc23)ccc2ccccc12` belongs 45.4% (inactive); to `CC12CN3CC(C)(CN(C1)C3c1ccc(Cl)cc1Cl)C2=O` (stereo unspecified), 20.4% (inactive).
Consider `Cc1ccc(C2CC2C(=O)NN)cc1` (stereo unspecified), for which the inhibition is 47.6% (inactive).
To `Cc1nnc(SCC(=O)NCCOc2ccc(Cl)cc2)n1-c1ccccc1` belongs 95.6% (active); to `Nc1c(C(=O)NCc2ccccc2)sc2nc3c(cc12)C(=O)CCC3`, -16.5% (inactive).
For `Cc1nc(N2CCOCC2)nc2c1CCCC2`, the inhibition is 28.5% (inactive).
To `COc1ccc(Cc2nnc(SC)[nH]c2=O)cc1` belongs -4.5% (inactive); to `O=C(Cn1cc(C(=O)c2cccs2)c2ccccc21)NCc1cccs1`, 91.3% (active); to `O=C(NNC(=O)c1cccnc1)Nc1ccccc1`, -10.3% (inactive).
In the case of `CCCCN(C)Cc1c(C)[nH]c2ccc(Cl)cc2c1=O`, the inhibition is -11.4% (inactive).
For `O=c1c2cc3c(=O)n(CC4CCCO4)c(=O)c3cc2c(=O)n1CC1CCCO1` (stereo unspecified) the value was 0.8% (inactive); for `CC1=C(C(N)=O)C(c2sccc2C)n2nnnc2N1` (stereo unspecified), 7.6% (inactive); for `O=C1c2ccccc2C(=O)N1CCCc1nc(-c2ccccc2)no1`, 9.5% (inactive).
For `Clc1ccc2c(c1)C1=C(C(c3ccncc3)O2)C(c2ccc(Br)cc2)n2ncnc2N1` (stereo unspecified) the value was 86.1% (active); for `Cc1ccc(CNC(=O)C2CC(=O)N(C3CCCCCCC3)C2)cc1` (stereo unspecified), -2.5% (inactive); for `COc1cc(Br)cc(/C=N/c2ncn[nH]2)c1O`, 0.3% (inactive).
For `CCOc1cc2c(cc1OCC)C(C(=O)O)C(c1ccc(OC)c(O)c1)N(C)C2=O` (stereo unspecified) the value was -11.4% (inactive); for `CCOc1cc(/C=C2/N=C(c3ccc(C(C)(C)C)cc3)OC2=O)cc(Cl)c1OS(C)(=O)=O`, 14.4% (inactive).
With `COc1ccc(CC(=O)Nc2sc(Cc3ccccc3)c(C)c2C(N)=O)cc1`, the inhibition was 1% (inactive).
For `Clc1ccc(COn2c(-c3ccc(Cl)cc3Cl)nc3ncccc32)cc1` the value was 96.6% (active); for `Nc1nonc1-c1nc2ccccc2n1Cc1ccc(F)cc1`, 44.1% (inactive).
With `Cc1cc(Cl)c(S(=O)(=O)Nc2ccc3c(c2)OCCO3)cc1OCC(N)=O`, the inhibition is 15.3% (inactive).
To `CCN(CC)S(=O)(=O)c1ccc2nc(CSc3nnnn3-c3ccc(O)cc3)[nH]c2c1` belongs 66.1% (active).
To `O=C(COc1ccccc1)N1CCc2ccccc2C1` belongs 87.9% (active); to `Cc1ccccc1-n1nnc2c(=O)oc3ccccc3c21`, 66.5% (active); to `C/C(=C\C(=O)c1ccccc1)Nc1cccc(O)c1`, 10.3% (inactive).
Regarding `COc1cc(C2C(C(=O)Nc3ccc(F)cc3)=C(C)Nc3nc(CCCO)nn32)cc(OC)c1OC` (stereo unspecified), the inhibition is 11.1% (inactive).
For `O=C(CSc1nc2ccccc2o1)N1CCN(c2ccc(Cl)cc2)CC1` the value was 4.3% (inactive); for `O=C(Nc1ccon1)c1sc2ccccc2c1Cl`, 1.4% (inactive).
For `Cc1ccc(S(=O)(=O)N2CCC(C(=O)NCC3CCCO3)CC2)cc1` (stereo unspecified) the value was 6.5% (inactive); for `COC(=O)c1oc2ccc(Br)cc2c1NC(C)=O`, 14.7% (inactive); for `O=C(CN1CCCCCC1)Nc1ccc(Br)cc1Br`, 42.6% (inactive).
As for `CC1CN(C2CCCCC2)c2nc3c(c(=O)n(C)c(=O)n3C)n2C1` (stereo unspecified), the inhibition was 29.5% (inactive).
For `CCN(CC)S(=O)(=O)c1ccc2[nH]cc(C(=O)NCCc3ccccc3)c(=O)c2c1` the value was 4.6% (inactive).
To `Cc1ccc(SCCC(=O)OCC(=O)Nc2ncc(Cl)cc2Cl)cc1` belongs 24% (inactive).
For `Nn1c(SCC(=O)NC2CCCC2)nnc1-c1ccccc1F` the value was 21.3% (inactive); for `O=C(NCCN1C(=O)C2C3C=CC(C3)C2C1=O)Nc1ccccn1` (stereo unspecified), -10.2% (inactive); for `CCCCNC(=O)CSc1nccn1Cc1ccccc1`, 53.8% (active).
Regarding `O=C(Cn1nnc(-c2ccc(CN3CCOCC3)cc2)n1)NC1CCCCC1`, the inhibition was 9% (inactive).
For `CCN1CCN(c2ccc([N+](=O)[O-])cc2C(=O)c2ccc(Cl)cc2)CC1` the value was 5.8% (inactive); for `Cc1cc2nnc(SCC(=O)N3CCN(c4ccccc4)CC3)n2c(N)n1`, -9.1% (inactive); for `CCn1cc(C(=O)N2CCN(C3CCCCC3)CC2)c2cc(OC)c(OC)cc2c1=O`, 13.8% (inactive).
For the molecule `COc1ccc(OC)c(/C=N/NC(=O)CSc2nnc(C)n2-c2ccccc2)c1`, the inhibition is 23.2% (inactive).
To `CC1CN(c2nc(-c3ccccc3)nnc2-c2ccccc2)CC(C)O1` (stereo unspecified) belongs -3.1% (inactive); to `Cc1cc(C)cc(NC(=O)C2CCN(c3nc(C)cc(C)n3)CC2)c1`, -2.3% (inactive).
For `Cc1ccc(C2=NN(C)c3nc4ccccc4n3C2)cc1` the value was 12.8% (inactive).
To `COc1ccc(S(=O)(=O)N2CCN(C(=O)c3cccs3)CC2)cc1OC` belongs 43.6% (inactive); to `CCCNC(=O)N1CCN(C(=O)NCCC)CC1`, 4.5% (inactive); to `COc1ccc2nc(SCC(=O)Nc3c(C)cc(C)cc3C)[nH]c2c1`, 64.3% (active).
Turning to `O=C(CSCc1c(F)cccc1Cl)NCC1CCCO1` (stereo unspecified), the inhibition is 52.6% (active).
To `Cc1ccc(C(c2nnnn2CS(=O)(=O)c2ccc(C)cc2)N2CCC(C)CC2)cc1` (stereo unspecified) belongs 3.8% (inactive); to `CN(C)CCNC(=O)C(C(=O)c1ccccc1)n1ccccc1=O` (stereo unspecified), -10.3% (inactive).
Turning to `Cc1ccccc1C(OCC(O)CN1CCCCC1CCO)c1ccccc1` (stereo unspecified), the inhibition is 18% (inactive).
Take `Cc1noc(C)c1C(=O)N1CCOCC1`: the inhibition is -2.1% (inactive).
For `CCOC(=O)CSc1nnc(CNC(=O)c2cccs2)n1-c1ccccc1` the value was -5.7% (inactive); for `CSc1cc(C)n(-c2ccccc2C)c(=S)c1C(C)=O`, -14.7% (inactive); for `O=C(c1ccccn1)c1ncc(C(F)(F)F)cc1Cl`, 44.3% (inactive).
